Compounds without any hit were thinned out: in the full panel of roughly 83,000, 20% have a hit.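 Cells were grown in 96-well plates and exposed to the test compound at a single concentration for 48 hours; results are reported as percent growth, with values below 10 considered active.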 A number with no mark means an inactive call. The source made the active and inactive calls.

The assay concerns SN12C renal. In words: NCI-60 one-dose screen, 48 h (100 = growth as untreated, 0 = no growth, -100 = all killed). The following applies: 10 µM unless noted. The method, then: Growth inhibition of the SN12C human tumor cell line is measured as a screen for anti-cancer activity. Cells are grown in 96 well plates and exposed to the test compound for 48 hours. Compounds are tested at a single concentration, which is 10^-5 M for most compounds. The reported endpoint is percent growth (GI% or GIPRCNT), where numbers from 0 - 100% represent growth inhibition, and numbers from -100% - 0 represent cell death. For example, a value of 40 represents 60% growth inhibition. A value of 0 means no net growth occurred over the course of the experiment. A value of -40 indicates 40% of cells at the beginning of the experiment died by the end of the experiment. A value of -100 means all cells are dead at the end of the experiment.
NCI-60 Human Tumor Cell Lines Screen was performed using the standard one-dose NCI protocol, which is described in more detail at https://dtp.cancer.gov/discovery_development/nci-60/default.htm.
Compounds with GIPRCNT values below 10 were considered active. Activity score was based on GIPRCNT using the following formula: […]
Score is 0 for GIPRCNT values of 100 or above, 50 for GIPRCNT values of 0, and 100 for GIPRCNT values of -100.
On to `Cc1ccnc2c(NC(C)CCCN)cc(O)c(O)c12` (stereo not given), for which the growth was 27.2%.

`FC(F)(F)c1cccc(-c2[nH]ncc2-c2nnnn2-c2ccccc2)c1`: the growth was 65.5%. Under `O=C1C(=O)c2ccccc2C(O)=C1CCCc1ccc(Oc2ccccc2)cc1` stands 77.8%; under `COc1cc(CNC(=O)CCCC/C=C/C(C)C)ccc1OCc1nnc(Nc2ccccc2F)o1`, 70.5%.

For `Clc1ccc(I)c2ccccc12`, the growth was 111%.

Consider `O=C1c2cc([N+](=O)[O-])ccc2-c2cc(Cl)c(NC(=O)C(F)(F)F)cc21`, for which the growth is 112%.

Turning to `O=C(OCC1CC2(Cl)C(Cl)=C(Cl)C1(Cl)C2(Cl)Cl)C1C(C(=O)OCC2CC3(Cl)C(Cl)=C(Cl)C2(Cl)C3(Cl)Cl)C2(Cl)C(Cl)=C(Cl)C1(Cl)C2(Cl)Cl` (stereo not given), the growth was 105%.

`O=C(Nc1ccc(-n2cc(-c3ccncc3)c(-c3ccc(Cl)c(O)c3)n2)cc1)Nc1cc(C(F)(F)F)cc(C(F)(F)F)c1`: the growth is 30.1%. Consider `O=C(N/N=C/c1cc(Cl)ccc1O)C(=O)N/N=C/c1cc(Cl)ccc1O`, for which the growth was 79.5%. Under `CCOc1ccc2nc3ccc(Cl)cc3nc2c1` stands 100%; under `CC(=O)CCS(=O)c1ccccc1` (stereo not given), 98.6%; under `COc1cc(NC(C)CCCN)c2nc(C)ccc2c1OC` (stereo not given), 99%.

`Nc1nc2cc(O)ccc2n2cc3c(F)cccc3c12`: the growth was 47%. Under `Nc1ncn([C@@H]2O[C@H](CO)[C@@H](O)C2(F)F)c(=O)n1` stands 51.7%; under `CCCC(CCC)Oc1ccc(CCCC2=C(O)c3ccccc3C(=O)C2=O)cc1`, 45.5%; under `[N-]=[N+]=Nc1ncc(-c2ccc(C(F)(F)F)cc2)c(NC2CCCCCC2)n1`, 42.5% [100 µM]. To `CC(=O)Nc1ccc(CC#N)cc1Br` belongs 107%. To `O=C(N/N=C\c1ccc(-c2ccc(Br)cc2)o1)c1cc2oc(-c3cccc(C(F)(F)F)c3)cc2[nH]1` belongs 107%; to `CN1C(=O)C(=Cc2coc3ccc(Br)cc3c2=O)C(=O)N(C)C1=O`, 90.3%. `COc1cc2cn3c4ccc(O)cc4[nH]c(=O)c3c2cc1OC`: the growth is 37%. Under `CCCCCCN(CCCCCC)CCC(=O)Nc1ccc(S(=O)(=O)c2ccc(NC(=O)CCN(CCCCCC)CCCCCC)cc2)cc1` stands 81.4%; under `COc1cc(-c2c3c(cn2CCN2CCCCC2)-c2oncc2CC3)cc(OC)c1OC`, 101%. As for `CCCCCCNC(=O)Oc1ccc(/C(=C(/C)Cc2ccc(OC)cc2)c2ccc(OCCN3CCCCC3)cc2)cc1`, the growth was 80.1%. To `O=P(OCCCl)(OCCCl)C(O)c1ccccc1Cl` (stereo not given) belongs 111%; to `CCC(C)(C)c1ccc(OCCCCCCN2CCNCC2)cc1`, 88.2%; to `COC(=O)C1CC(=O)N(C(=O)Nc2ccc(Cl)cc2Cl)C1` (stereo not given), 101%. Under `COc1ccc(C2=NN(C(=O)c3cc(-c4ccc(C)cc4)nc4ccccc34)C(c3cc(-c4ccccc4)nn3-c3ccccc3)C2)cc1` (stereo not given) stands 97.7%; under `CCCCCCCCCCCCCCCCNC(=O)Nc1ccc(C)c(NC(=O)NCCCCCCCCCCCCCCCC)c1`, 103%. Under `CCOC(=O)c1cc(C(=O)c2ccc(Br)cc2)n2cc(C)cc(C)c12` stands 101%. As for `CCCC(=O)Nc1ccccc1C(=O)O`, the growth was 109%. Consider `CCOc1ccc(Br)cc1/C=C(\C#N)c1ccc([N+](=O)[O-])cc1`, for which the growth is 85.3%. To `NNC(=S)N1N=C(c2cc3ccccc3o2)CC1c1c[nH]c2ccccc12` (stereo not given) belongs 56.9%; to `CC[n+]1c(C)ccc2cc(C)ccc21`, 96.8%. For the compound `COc1cc(C(=O)Nc2ccc(N(C)C)cc2)cc(OC)c1OC`, the growth was 94.2%. As for `NCCCOc1cc2ccccc2cc1C(=O)Nc1ccc(Cl)cc1OC(=O)c1cc2ccccc2cc1OCCCN`, the growth was -41.2% (active). Under `COC(=O)[C@H](Cc1cn(C)cn1)NC(=O)[C@H](Cc1c[nH]c2ccccc12)NC(=O)Nc1cc(C(F)(F)F)cc(C(F)(F)F)c1` stands -83.7% [100 µM] (active); under `COC(=O)C(N)CC(C)C` (stereo not given), 17.6%. Take `COC1=C(OC)C(=O)c2ccccc2C1=O`: the growth was 108%. Under `CC(=O)Nc1nc(C)c(C(=O)NNC(=O)Nc2ccccc2)s1` stands 92.3%; under `Clc1ccc(N/N=C(\c2ccccc2)c2ccccn2)nc1`, 15.7%.
